Results on one molecule are retold here after ChEMBL document CHEMBL2218924, “A broad activity screen in support of a chemogenomic map for kinase signalling research and drug discovery” (Biochem J, 2013).

Test [1] deals with T1, Serine/threonine-protein kinase TBK1 (Homo sapiens) (UniProt Q9UHD2).
T1 sequence (whole entry): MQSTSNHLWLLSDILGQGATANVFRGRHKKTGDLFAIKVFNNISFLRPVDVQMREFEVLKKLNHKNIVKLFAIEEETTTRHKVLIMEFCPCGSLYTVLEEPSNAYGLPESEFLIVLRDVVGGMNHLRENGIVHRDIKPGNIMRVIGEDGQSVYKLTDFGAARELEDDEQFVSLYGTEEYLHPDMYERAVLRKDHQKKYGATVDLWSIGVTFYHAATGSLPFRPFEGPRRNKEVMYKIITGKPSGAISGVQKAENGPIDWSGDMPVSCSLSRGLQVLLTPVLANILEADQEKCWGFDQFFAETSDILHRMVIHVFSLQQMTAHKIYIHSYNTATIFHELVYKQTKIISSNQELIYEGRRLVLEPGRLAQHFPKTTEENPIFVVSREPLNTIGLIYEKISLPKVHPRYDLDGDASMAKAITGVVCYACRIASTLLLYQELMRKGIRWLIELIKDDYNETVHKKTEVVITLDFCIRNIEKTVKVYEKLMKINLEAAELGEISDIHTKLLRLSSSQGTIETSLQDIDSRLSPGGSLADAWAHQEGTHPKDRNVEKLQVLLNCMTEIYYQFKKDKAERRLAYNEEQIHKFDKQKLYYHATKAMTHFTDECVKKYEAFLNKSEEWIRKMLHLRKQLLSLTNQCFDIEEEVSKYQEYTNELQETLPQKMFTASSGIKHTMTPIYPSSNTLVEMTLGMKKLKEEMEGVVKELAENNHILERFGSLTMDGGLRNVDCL
The settings on record: at 1 µM.

Test [2] deals with T1, Serine/threonine-protein kinase TBK1 (Homo sapiens). To be noted: at 10 µM.
The target in test [3] is T2, TGF-beta receptor type-1 (Homo sapiens) (UniProt P36897).
T2 sequence (whole entry): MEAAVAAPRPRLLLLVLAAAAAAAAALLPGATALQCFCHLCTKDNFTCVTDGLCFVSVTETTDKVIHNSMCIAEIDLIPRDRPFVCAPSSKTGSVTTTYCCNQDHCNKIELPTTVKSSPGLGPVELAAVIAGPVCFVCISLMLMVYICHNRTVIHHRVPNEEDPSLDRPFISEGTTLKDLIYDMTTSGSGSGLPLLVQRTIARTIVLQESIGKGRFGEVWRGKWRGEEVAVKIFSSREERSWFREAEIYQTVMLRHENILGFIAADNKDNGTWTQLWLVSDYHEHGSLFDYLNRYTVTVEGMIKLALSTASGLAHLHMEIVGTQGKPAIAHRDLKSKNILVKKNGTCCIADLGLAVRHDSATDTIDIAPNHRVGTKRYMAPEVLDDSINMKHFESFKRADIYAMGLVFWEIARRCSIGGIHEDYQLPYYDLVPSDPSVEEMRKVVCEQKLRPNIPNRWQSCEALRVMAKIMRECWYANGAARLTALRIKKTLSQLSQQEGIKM
To be noted: at 1 µM.

Test [4] addresses T2, TGF-beta receptor type-1 (Homo sapiens). The settings on record: at 10 µM.
In test [5] the target is Insulin-like growth factor 1 receptor (Homo sapiens) (UniProt P08069). The settings on record: at 1 µM.
Sequence of Insulin-like growth factor 1 receptor (Homo sapiens) (P08069 31-736 limits assumed): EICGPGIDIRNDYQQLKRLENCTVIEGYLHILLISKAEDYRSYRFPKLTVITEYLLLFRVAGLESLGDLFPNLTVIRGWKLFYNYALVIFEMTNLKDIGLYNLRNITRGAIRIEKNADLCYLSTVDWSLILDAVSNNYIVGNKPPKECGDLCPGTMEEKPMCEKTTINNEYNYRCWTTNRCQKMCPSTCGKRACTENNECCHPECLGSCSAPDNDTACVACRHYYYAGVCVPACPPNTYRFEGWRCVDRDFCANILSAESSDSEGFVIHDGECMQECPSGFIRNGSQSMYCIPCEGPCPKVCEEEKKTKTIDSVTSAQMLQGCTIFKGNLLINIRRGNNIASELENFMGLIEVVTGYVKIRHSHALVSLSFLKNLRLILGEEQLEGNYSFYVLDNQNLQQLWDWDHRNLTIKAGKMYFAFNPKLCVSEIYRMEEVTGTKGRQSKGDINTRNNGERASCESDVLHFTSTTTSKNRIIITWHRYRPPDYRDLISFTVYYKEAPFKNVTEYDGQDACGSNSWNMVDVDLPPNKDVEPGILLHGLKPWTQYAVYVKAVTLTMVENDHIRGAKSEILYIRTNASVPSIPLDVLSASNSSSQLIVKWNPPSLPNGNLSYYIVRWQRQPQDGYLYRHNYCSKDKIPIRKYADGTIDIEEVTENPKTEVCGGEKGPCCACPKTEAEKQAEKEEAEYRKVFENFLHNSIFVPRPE
Sequence of Insulin-like growth factor 1 receptor (Homo sapiens) (P08069 741-1367 limits assumed): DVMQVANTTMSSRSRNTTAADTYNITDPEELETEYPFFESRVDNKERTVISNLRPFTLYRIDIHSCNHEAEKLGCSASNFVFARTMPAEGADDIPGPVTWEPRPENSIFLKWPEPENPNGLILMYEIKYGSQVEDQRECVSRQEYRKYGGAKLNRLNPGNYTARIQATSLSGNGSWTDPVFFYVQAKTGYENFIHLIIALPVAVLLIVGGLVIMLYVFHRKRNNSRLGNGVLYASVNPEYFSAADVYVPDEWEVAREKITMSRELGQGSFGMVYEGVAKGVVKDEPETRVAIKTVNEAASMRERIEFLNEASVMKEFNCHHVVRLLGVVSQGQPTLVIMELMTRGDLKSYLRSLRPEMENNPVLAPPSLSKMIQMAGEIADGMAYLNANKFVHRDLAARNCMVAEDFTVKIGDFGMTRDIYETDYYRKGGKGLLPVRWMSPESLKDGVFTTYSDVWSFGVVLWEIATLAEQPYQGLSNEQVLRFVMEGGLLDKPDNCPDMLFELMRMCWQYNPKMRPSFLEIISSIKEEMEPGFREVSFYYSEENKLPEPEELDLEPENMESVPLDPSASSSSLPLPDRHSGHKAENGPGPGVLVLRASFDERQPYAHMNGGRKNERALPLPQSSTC
Test [6] has the same target. The settings on record: at 10 µM.
For test [7], the target named is T3, Inhibitor of nuclear factor kappa-B kinase subunit alpha (Homo sapiens) (UniProt O15111).
T3 sequence (whole entry): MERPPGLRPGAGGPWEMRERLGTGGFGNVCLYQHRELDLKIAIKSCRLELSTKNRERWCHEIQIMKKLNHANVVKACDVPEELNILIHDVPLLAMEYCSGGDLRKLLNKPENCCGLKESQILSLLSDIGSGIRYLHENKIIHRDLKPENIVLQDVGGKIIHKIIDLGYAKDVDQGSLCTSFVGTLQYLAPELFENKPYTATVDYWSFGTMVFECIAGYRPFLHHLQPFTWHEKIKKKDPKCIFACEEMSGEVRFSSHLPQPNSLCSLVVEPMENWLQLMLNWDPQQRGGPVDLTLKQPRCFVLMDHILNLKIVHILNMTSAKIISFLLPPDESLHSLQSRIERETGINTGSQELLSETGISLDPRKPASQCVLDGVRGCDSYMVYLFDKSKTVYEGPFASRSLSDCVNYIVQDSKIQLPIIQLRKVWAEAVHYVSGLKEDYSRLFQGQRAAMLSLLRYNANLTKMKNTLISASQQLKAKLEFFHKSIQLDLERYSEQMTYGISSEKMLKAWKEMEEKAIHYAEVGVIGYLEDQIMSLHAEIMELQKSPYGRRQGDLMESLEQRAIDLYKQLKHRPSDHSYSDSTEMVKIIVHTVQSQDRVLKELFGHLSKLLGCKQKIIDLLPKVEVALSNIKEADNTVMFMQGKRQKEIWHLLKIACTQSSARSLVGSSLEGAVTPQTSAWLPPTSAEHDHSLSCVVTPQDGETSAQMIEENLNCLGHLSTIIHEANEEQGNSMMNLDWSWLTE
To be noted: at 1 µM.

The target in test [8] is T3, Inhibitor of nuclear factor kappa-B kinase subunit alpha (Homo sapiens). The settings on record: at 10 µM.
The target in test [9] is T4, Inhibitor of nuclear factor kappa-B kinase subunit beta (Homo sapiens) (UniProt O14920).
T4 sequence (whole entry): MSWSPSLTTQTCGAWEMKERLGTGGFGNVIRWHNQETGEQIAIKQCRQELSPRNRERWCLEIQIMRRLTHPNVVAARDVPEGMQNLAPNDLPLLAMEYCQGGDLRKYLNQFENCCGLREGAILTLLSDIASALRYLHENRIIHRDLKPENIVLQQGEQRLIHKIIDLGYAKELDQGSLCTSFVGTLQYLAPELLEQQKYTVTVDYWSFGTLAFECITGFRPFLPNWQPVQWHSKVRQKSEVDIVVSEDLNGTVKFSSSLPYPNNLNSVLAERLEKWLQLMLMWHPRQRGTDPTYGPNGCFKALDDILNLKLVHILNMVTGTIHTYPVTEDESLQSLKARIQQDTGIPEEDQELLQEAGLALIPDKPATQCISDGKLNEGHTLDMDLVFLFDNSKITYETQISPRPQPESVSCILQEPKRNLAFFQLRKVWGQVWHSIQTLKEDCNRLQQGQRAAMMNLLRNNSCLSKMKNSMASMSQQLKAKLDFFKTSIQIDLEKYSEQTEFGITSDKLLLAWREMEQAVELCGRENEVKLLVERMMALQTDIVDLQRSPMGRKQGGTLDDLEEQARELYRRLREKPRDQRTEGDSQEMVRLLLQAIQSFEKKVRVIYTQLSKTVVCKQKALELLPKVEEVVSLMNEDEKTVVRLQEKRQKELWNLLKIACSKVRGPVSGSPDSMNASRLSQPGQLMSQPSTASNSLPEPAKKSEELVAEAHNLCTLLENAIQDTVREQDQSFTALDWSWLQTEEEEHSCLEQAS
The settings on record: at 1 µM.

Test [10] concerns the target T4, Inhibitor of nuclear factor kappa-B kinase subunit beta (Homo sapiens). The settings on record: at 10 µM.

As for `Cc1cc2ncc(-c3ccccc3)nc2cc1C`, the residual activity (as a rule, the signal under treatment as a percentage of the control signal) worked out at 86% in test [1]; 73% in test [2]; 100% in test [3]; 91% in test [4]; 99% in test [5]; 101% in test [6]. The residual activity in [7] came out at 105%; in test [8] it was 109%; in [9], 101%; in test [10], 99%.
